Columns and labels:
Conditions in all cases: concentration: 1 μM, replicates: in singlicate; n = 1
IRAK1 = test system: IRAK1
IRAK3 = test system: IRAK3
IRAK4 = test system: IRAK4
ITK = test system: ITK
[1] = test system: JAK1(JH1domain-catalytic)
[2] = test system: JAK1(JH2domain-pseudokinase)
[3] = test system: JAK2(JH1domain-catalytic)
[4] = test system: JAK3(JH1domain-catalytic)
JNK1 = test system: T1, JNK1
T1 construct: gene MAPK8

JNK2 = test system: T2, JNK2
T2 construct: gene MAPK9
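Note: KINOMEscan kinase panel screen.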

Row | SMILES | %Inh (IRAK1) | %Inh (IRAK3) | %Inh (IRAK4) | %Inh (ITK) | %Inh [1] | %Inh [2] | %Inh [3] | %Inh [4] | %Inh (JNK1) | %Inh (JNK2)
1 | COc1ccc(-c2coc3ccc(-c4nnc(C)o4)cc23)cc1 | 0% | 0% | 9% | 0% | 15% | 0% | 3% | 0% | 0% | 0%
2 | COc1ccc2cc(-c3nc(-c4ccccc4C(C)C)[nH]c3-c3ccncc3)ccc2c1 [SB-660566] | 23% | 0% | 42% | 8% | 11% | 0% | 100% | 0% | 23% | 44%
3 | Nc1nccc(-c2c(-c3ccc(F)cc3)ncn2C2CCN(Cc3ccccc3)CC2)n1 [SB-219980] | 0% | 0% | 0% | 7% | 0% | 0% | 0% | 0% | 62% | 95.2%
4 | COc1nccc(-c2c(-c3ccc(F)cc3)ncn2CCCN2CCOCC2)n1 [SB-282852] | 3% | 0% | 0% | 53% | 36% | 0% | 4% | 12% | 41% | 61%
5 | CC(=O)c1c(C)c2cnc(Nc3ccn(C)n3)nc2n(C2CCCC2)c1=O | 11% | 0% | 11% | 0% | 0% | 0% | 0% | 9% | 8% | 18%
6 | O=C(Nc1n[nH]c2nc(-c3ccco3)c(Br)cc12)C1CCN(Cc2ccccc2)C1.O=C(O)[C@H](O)[C@@H](O)C(=O)O (stereo not shown) [SB-742034] | 0% | 35% | 0% | 13% | 0% | 61% | 23% | 0% | 37% | 0%
7 | CNc1nc(-c2ccc3c(N)n[nH]c3c2)cc(N2C[C@@H](C(=O)NC3CCCCC3)OC[C@H]2C)n1 [GSK2375584] | 21% | 0% | 0% | 10% | 11% | 0% | 0% | 0% | 3% | 0%
8 | Fc1ccc(-c2nc3n(c2-c2ccncc2)CCS3)cc1 [GI98581] | 3% | 4% | 0% | 5% | 10% | 0% | 0% | 0% | 73% | 96.2%
9 | COc1cccc(C2=C(Nc3cc(Cl)c(O)c(Cl)c3)C(=O)NC2=O)c1 [SB-390767] | 43% | 0% | 47% | 18% | 12% | 0% | 40% | 93.7% | 27% | 20%
10 | CNCc1ccc2nc(NC(=O)c3ccc(C(C)(C)C)cc3)cn2c1 | 13% | 0% | 0% | 0% | 0% | 17% | 3% | 3% | 18% | 6%
11 | Fc1ccc(-c2nc[nH]c2-c2ccncc2)cc1 [SB-217360] | 0% | 0% | 0% | 5% | 0% | 28% | 27% | 0% | 79% | 95.6%
12 | CC(C)c1ccc(O)cc1Nc1ccnc2ccc(C(F)(F)F)cc12 [GW482059] | 0% | 19% | 0% | 0% | 1% | 0% | 35% | 0% | 3% | 0%
13 | O=c1cc(N2CCOCC2)nc2n(Cc3ccccc3F)ccn12 [GSK2297428] | 0% | 0% | 0% | 15% | 10% | 0% | 0% | 0% | 1% | 11%
14 | CN1c2ccc(-c3ccc(C(N)=O)cc3)cc2-c2[nH]ncc2S1(=O)=O | 0% | 10% | 0% | 0% | 0% | 37% | 27% | 0% | 0% | 0%
15 | COc1ccc(CSc2nnc(-c3ccc4c(c3)CCO4)o2)cc1 | 0% | 0% | 0% | 8% | 18% | 0% | 0% | 0% | 0% | 0%
16 | Fc1ccc(-c2nn3cccc(F)c3c2-c2ccncc2)cc1 [GW475620] | 9% | 2% | 0% | 0% | 10% | 30% | 17% | 0% | 61% | 93.5%
17 | COc1ccc(CSc2nnc(-c3ccc4nccn4c3)o2)cc1C(F)(F)F | 44% | 30% | 38% | 20% | 0% | 0% | 13% | 1% | 0% | 0%

Row | SMILES | %Inh (IRAK1) | %Inh (IRAK3) | %Inh (IRAK4) | %Inh (ITK) | %Inh [1] | %Inh [2] | %Inh [3] | %Inh [4] | %Inh (JNK1) | %Inh (JNK2)
18 | Cl.Cl.Cl.N#Cc1ccc(CCNc2nccc(-c3cccc(CN4CCNCC4)c3)n2)cc1 [GSK2137462] | 0% | 0% | 0% | 7% | 3% | 6% | 0% | 0% | 32% | 0%
19 | Cc1c(Cn2c(C)c(C)n3c(=O)cc(N4CCOCC4)nc23)cccc1C(F)(F)F [GSK2328680] | 0% | 0% | 0% | 15% | 0% | 0% | 0% | 0% | 50% | 0%
20 | CS(=O)(=O)Cc1ccc(Nc2nccc(-c3c(-c4cccc(NC(=O)C5CCCCC5)c4)nn4ncccc34)n2)cc1 [GSK350559] | 24% | 3% | 25% | 6% | 0% | 0% | 16% | 43% | 43% | 49%
21 | Cc1ccc(NC(=O)Nc2ccccc2)cc1-c1ccc(C(=O)Nc2ccncc2)cc1 [GSK1398471] | 0% | 0% | 0% | 8% | 31% | 0% | 0% | 0% | 11% | 29%
22 | O=C1NC(=O)C(c2ccc(Cl)cc2)=C1Nc1cccc(Cl)c1 [SB-317651] | 0% | 0% | 0% | 5% | 26% | 0% | 11% | 0% | 61% | 56%
23 | COC(=O)c1cccc(NC(=O)NC2CCN(c3ccnc(Nc4ccc(F)cc4)n3)C2)c1 (stereo not shown) [GSK1379725] | 0% | 0% | 14% | 8% | 4% | 0% | 0% | 0% | 17% | 28%
24 | COc1ccc(Nc2nccc(-c3ccc(NC(=O)c4cc5cc(F)ccc5[nH]4)cc3)n2)cc1 [GSK1229496] | 10% | 0% | 0% | 0% | 0% | 0% | 18% | 0% | 4% | 9%
25 | Cc1ccc(-c2nc(Nc3ccncc3)c3ccccc3n2)s1 [GSK189015] | 0% | 19% | 2% | 22% | 16% | 38% | 3% | 0% | 20% | 19%
26 | Cc1ccc(NC(=O)Nc2ccc(Cl)c(C(F)(F)F)c2)cc1-c1ccc(C(=O)Nc2ccncc2)cc1 [GSK1398470] | 0% | 9% | 0% | 18% | 5% | 0% | 0% | 0% | 16% | 14%
27 | COc1ccc(Nc2nccc(NCCNC(=O)Nc3cc(C)ccc3C)n2)cc1 [GSK1379899] | 0% | 8% | 3% | 10% | 0% | 0% | 16% | 0% | 20% | 0%
28 | COc1ccc(Nc2nccc(N3CCC(NC(=O)C(C)c4ccc(Cl)cc4)CC3)n2)cc1 (stereo not shown) [GSK1379812] | 6% | 18% | 0% | 22% | 26% | 6% | 0% | 0% | 1% | 14%
29 | c1ccc(-c2ccnc3[nH]ccc23)cc1 [SB-693578] | 64% | 0% | 43% | 18% | 1% | 2% | 69% | 76% | 32% | 0%
30 | CCn1c(-c2c(N)noc2C)nc2cnccc21 [SB-737856] | 15% | 29% | 34% | 16% | 8% | 0% | 11% | 0% | 15% | 23%
31 | FC(F)(F)c1ccccc1-c1cc(-c2c[nH]nc2-c2ccccn2)ccn1 [GW679396] | 0% | 0% | 0% | 8% | 5% | 0% | 0% | 0% | 30% | 32%
32 | CC(C)c1cc(-c2ccc3c(N)n[nH]c3c2)nc(N)n1 [GSK2250882] | 31% | 4% | 0% | 11% | 0% | 8% | 0% | 0% | 21% | 30%
33 | CCn1c(-c2ccccc2)nc2cnccc21 [SB-733416] | 45% | 4% | 38% | 1% | 0% | 0% | 30% | 0% | 21% | 3%
34 | Cc1nccc(-c2c(-c3ccc(F)cc3)ncn2CCCN2CCOCC2)n1.Cl [SB-282975] | 39% | 0% | 30% | 24% | 0% | 17% | 37% | 9% | 13% | 40%

Reference: publication PMC5540273 (PLoS ONE, 2017)
